Compounds without any hit were thinned out: in the full panel of roughly 79,000, 15% have a hit. Cut-off read from the data, not from the text of the source: active = growth inhibition above about 70%; inactive = the rest.
Columns and labels:
[1] = NCI Yeast Anticancer Drug Screen. Data for the rad50 strain (AID 155);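 note: 0% = growth of vehicle-only cultures of the same strain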; conditions: S. cerevisiae rad50 strain growth inhibition; at 50.0 µM; active compounds read high
Summary of the method: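 Compounds were tested on a yeast strain with an engineered DNA damage repair alteration; the reported value is growth inhibition normalised to vehicle treatment.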

[2] = NCI Yeast Anticancer Drug Screen. Data for the mec2-1 strain (AID 157); conditions: S. cerevisiae mec2-1 strain, at 50.0 µM, active compounds read high
Summary of the method: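 Compounds were applied to mec2-1 yeast cells. Their growth was then compared with that of vehicle-treated cultures to give growth inhibition.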

[3] = NCI Yeast Anticancer Drug Screen. Data for the sgs1 mgt1 strain (AID 161);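 note: 0% = growth of cultures given vehicle only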; conditions: S. cerevisiae sgs1 mgt1 strain, at 50.0 µM, active compounds read high
Summary of the method: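 This yeast growth screen uses a strain with defined DNA-repair lesions; compound-treated growth is compared with vehicle-treated growth.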

[4] = NCI Yeast Anticancer Drug Screen. Data for the cln2 rad14 strain (AID 165);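 note: 0% = growth equal to vehicle treated cultures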; conditions: S. cerevisiae cln2 rad14 strain, at 50.0 µM, active compounds read high
Summary of the method: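 Strain: cln2 rad14 yeast, altered in cell cycle control and DNA damage repair. Read-out: growth inhibition vs vehicle.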

[5] = NCI Yeast Anticancer Drug Screen. Data for the bub3 strain (AID 167); conditions: S. cerevisiae bub3 mutant strain, at 50.0 µM, active compounds read high
Summary of the method: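 Growth of a checkpoint-deficient yeast mutant is measured after compound exposure. Values represent inhibition relative to vehicle.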

[6] = NCI Yeast Anticancer Drug Screen. Data for the mlh1 rad18 strain (AID 175); conditions: S. cerevisiae mlh1 rad18 strain growth inhibition; at 50.0 µM; active compounds read high
Summary of the method: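 A repair-deficient yeast strain is exposed to test compound, and growth is scored relative to vehicle-treated controls.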

Measured: growth inhibition

O=C(O)c1nn(-c2ccccc2)c2c1CSc1ccccc1-2
inactive: [1] 35.5% | [2] 34.2% | [3] 25.6% | [4] 27.2% | [5] 16.9% | [6] 13.2%

CSc1nc(C)cc(N(C)c2ccccc2)n1
inactive: [1] -5.9% | [2] 0.25% | [3] 8.85% | [4] -8.9% | [5] -18.2% | [6] 14.6%

COc1ccccc1OCC(O)CO (stereo not drawn)
inactive: [1] -8.3% | [2] -22.9% | [3] -14.8% | [4] 7.7% | [5] -10.9% | [6] 10.5%

CCCN(Cc1ccccc1)CC(O)c1ccc(Cl)cc1 (stereo not drawn)
inactive: [1] 0.95% | [2] 3.5% | [3] 32.2% | [4] 2.95% | [5] 32.9% | [6] 20.1%

Nc1cccc2c1CCC=C2
inactive: [1] -0.05% | [2] -6.5% | [3] -3.55% | [4] -6% | [5] 7.6% | [6] -1.9%

Nc1cc(NC(=O)CO)cc(C(=O)O)c1
inactive: [1] 14.2% | [2] -1.15% | [3] -1% | [4] -0.4% | [5] 4.05% | [6] 7.1%

CCOC(=O)c1n[nH]c(=S)[nH]c1=O
inactive: [1] -7.95% | [2] -1.8% | [3] -3.05% | [4] -16.9% | [5] 11.7% | [6] -14.9%

CC1=Nc2nc(=NCCCN(C)C)nc3cccc(n23)N1
inactive: [1] 7.6% | [2] -1.35% | [3] 7.65% | [4] 11.2% | [5] 6.4% | [6] 4%

Cc1ccc(NC(=O)/C=C/c2ccccc2)cc1Cl
inactive: [1] 2% | [2] 14.2% | [3] 8.15% | [4] -5.5% | [5] 27.4% | [6] 16.1%

O=C(Cc1ccccc1)Nc1ccc(Br)cc1
inactive: [1] 6.15% | [2] 15.8% | [3] 15.5% | [4] -16.1% | [5] 13.7% | [6] 8.55%

O=[N+]([O-])c1ccc(C(O)(C#CCN2CCCC2)c2ccccc2)cc1 (stereo not drawn)
inactive: [1] 20.5% | [2] 11.9% | [3] -24.1% | [4] 10.2% | [5] 3.5% | [6] 12.7%

CCCCCCC(=O)/C=C/c1cccc(OCc2ccccc2)c1
inactive: [1] 32% | [2] 3.8% | [3] 13.3% | [4] 13.6% | [5] 18.4% | [6] 13.7%

O=C(COc1ccc(Cl)cc1)Nc1ccccc1Br
inactive: [1] 11% | [2] 12.1% | [3] 7.35% | [4] 9% | [5] 33.7% | [6] -4.55%

CCOCCC(=O)O
inactive: [1] 26.1% | [2] 6.3% | [3] -7% | [4] -5.3% | [5] 18.1% | [6] 6.15%

O=[N+]([O-])c1ccc(NC2CCCCC2)nc1
inactive: [1] 14% | [2] -9.85% | [3] 13.9% | [4] 7.65% | [5] 42.6% | [6] -1.55%

C=CCOc1cc2c(cc1C(C)c1ccc(OCC)c(C)c1)OCO2 (stereo not drawn)
inactive: [1] 4.35% | [2] -8.95% | [3] -4.85% | [4] -70.5% | [5] 7.15% | [6] -1.6%

CC(=O)C(C)(C)CCC(C)(C)C(C)=O
inactive: [1] 2.95% | [2] -12.6% | [3] -4% | [4] 13.1% | [5] 8.4% | [6] -20.6%

Cc1cc2nc(C(C)(C)O)[nH]c2cc1C
inactive: [1] 0.2% | [2] -4.8% | [3] 2.8% | [4] 8.2% | [5] 1.6% | [6] 13.2%

Oc1cccc(C(c2ccccc2)c2ccccc2)c1
inactive: [1] -0.6% | [2] 0.3% | [3] -5.5% | [4] -11.1% | [5] -3.6% | [6] -3.95%

CCCCCCCCOc1ccc(Cl)cc1
inactive: [1] -2.95% | [2] -11.8% | [3] -5.35% | [4] -35.2% | [5] -21.6% | [6] -28.9%

Cc1cc2c(=O)cc(-c3ccccc3Cl)oc2c(C(=O)O)c1C
inactive: [1] -3.1% | [2] -10.3% | [3] -4.45% | [4] 8.2% | [5] -2.75% | [6] -18.6%

Cc1cc(C)c(S(=O)(=O)O)cc1N
inactive: [1] -2.55% | [2] 2.1% | [3] 6.1% | [4] -42% | [5] -0.05% | [6] -26.1%

O=C1C=CC[C@H](/C=C/c2ccccc2)O1
inactive: [1] 21.6% | [2] 31.8% | [3] 28.6% | [4] 24.4% | [5] 33.5% | [6] 48.9%

O=C1C=CC(=O)N1Cc1ccco1
inactive: [1] -3.7% | [2] -16.8% | [3] 5.9% | [4] 8.5% | [5] 10.1% | [6] -16.6%

NC(=O)C(=O)N/N=C1/c2ccccc2CC1C1(O)C(=O)Nc2c(Cl)cc(Cl)cc21 (stereo not drawn)
inactive: [1] 50.4% | [2] 30.9% | [3] 38.5% | [4] 16.6% | [5] 3.55% | [6] 44.2%

CC(=O)Oc1cccc(/C=C/C(=O)O)c1
inactive: [1] 19% | [2] 29.3% | [3] 22.9% | [4] 3.75% | [5] 39.6% | [6] 18.9%

Oc1ccc2c(c1)c1ccccc1c1ncccc21
inactive: [1] 46% | [2] 3.4% | [3] 43.6% | [4] 3.7% | [5] 9.35% | [6] 49%

CCOCCOC(=O)CCCCCCCCC(=O)OCCOCC
inactive: [1] 9.7% | [2] 11.9% | [3] 12.6% | [4] 37.9% | [5] 25.6% | [6] 25.9%

COc1ccc([N+](=O)[O-])cc1NC(=O)Nc1ccc(F)c([N+](=O)[O-])c1
inactive: [1] 8.6% | [2] 3.4% | [3] -6.3% | [4] 0.2% | [5] -3.8% | [6] 6.3%

N#CC(C(=O)C(=O)Nc1cccc(C(F)(F)F)c1)c1c(Cl)cccc1Cl (stereo not drawn)
inactive: [1] 10.1% | [2] 11.6% | [3] 17.1% | [4] -35% | [5] -1.7% | [6] 2.15%

COC(=O)C(c1ccccc1)C(CBr)(OC)c1ccccc1 (stereo not drawn)
inactive: [1] 18.8% | [2] 8.85% | [3] 12.5% | [4] 15.8% | [5] 13.6% | [6] 27.1%

COc1ccc(/C=C2\CCC(CNc3cc(C)on3)C2=O)cc1 (stereo not drawn)
inactive: [1] 21.5% | [2] -14.6% | [3] 17.1% | [4] 37.1% | [5] 29.1% | [6] -19.4%

COC(=O)c1cc(C(=O)OC)cc([N+](=O)[O-])c1
inactive: [1] -6.4% | [2] -21.9% | [3] 8.75% | [4] 20.4% | [5] -38.5% | [6] 0.05%

CSC(=NCc1ccccc1)Nc1c(C)cccc1C
inactive: [1] 13.4% | [2] 4.45% | [3] 6.75% | [4] 8.1% | [5] 28.1% | [6] 17.1%

[CH3][Ge]([CH3])([CH3])/[C](=[C](\c1ccccc1)[Ge]([CH3])([CH3])[CH3])c1ccccc1
inactive: [1] 39.6% | [2] -3.5% | [3] 10% | [4] 9.6% | [5] -1.5% | [6] 9.65%

CCCN=C(C)C(C)=NCCC
inactive: [1] -18.7% | [2] -15.1% | [3] -15.1% | [4] -11% | [5] -19.4% | [6] -11.3%

Cc1nc(Nc2ccc(Cl)cc2)c2cnn(-c3ccccc3)c2n1
inactive: [1] 29.1% | [2] -7.2% | [3] -8% | [4] -35.9% | [5] 6.75% | [6] 26.9%

CC1=C(C(=O)OCCc2ccc([N+](=O)[O-])cc2)C(c2cccc([N+](=O)[O-])c2)C(C(=O)OC(C)C)=C(C)N1 (stereo not drawn)
inactive: [1] 0.15% | [2] -6.95% | [3] 12.8% | [4] 0.45% | [5] 16.1% | [6] -30.9%

CN1CCOC1(C)CO (stereo not drawn)
inactive: [1] 3.85% | [2] -16.7% | [3] -10.3% | [4] -20.6% | [5] -8.5% | [6] -55%

Cc1cc(C)c(Br)cc1C
inactive: [1] 4.9% | [2] 15% | [3] 5.8% | [4] 3.4% | [5] 3% | [6] -5.35%

O=C(CSc1nnc(Cc2ccccc2)o1)Nc1ccccc1
inactive: [1] -28.1% | [2] 0.05% | [3] -38.6% | [4] -13.3% | [5] -35.5% | [6] -27.1%

CCOC(=O)C1=C(C)NC(C)=C(C(=O)OCC)C1
inactive: [1] 14.9% | [2] -5.8% | [3] -1.5% | [4] -41.1% | [5] 31.1% | [6] 13.5%

CCCC(=O)Nc1cccc(C(F)(F)F)c1
inactive: [1] 7.65% | [2] 19.6% | [3] -11.4% | [4] 22.5% | [5] 26.9% | [6] 28.6%

Source: PubChem BioAssay (NCI)
